Molecules are shown by their SMILES. Out of some 2,400 compounds screened, about 220 (9.2%) were called active. The sample as a whole holds a higher share of actives than the screen did. Unmarked numbers belong to inactive results.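 Rule for the calls: active = signal change above the mean of dofetilide-free buffer controls plus 3 SD, so a positive margin; inactive = the rest.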

This test is described as follows: thallium signal changes without hERG – cell-based, CHO-K1 parental line, FluxOR thallium flux, counter-screen for hERG block protection project, confirmation (AID 1839).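 Note: compounds applied alone with no dofetilide to cells lacking hERG.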 Conditions: CHO-K1 parental cells, FluxOR thallium flux fluorescence; at 10 µM.
For `Cc1cccc(NC(=S)NC(=O)c2ccc(Br)o2)c1`, the signal change vs control minus 3*SD hit threshold (margin above threshold, higher = more increase) was 9.1% (active). Then `COc1ccc(-n2nc(C)cc2Nc2ccccc2C(=O)O)cc1`, with 0.3% (active); and `COC(=O)C1CCCN1C(=O)COc1ccc(Cl)cc1Br` (stereo not drawn), with -25.2%; and `O=C(/C=C/c1ccccc1)CC(=O)c1ccccc1O`, with -29.3%. Then `COc1ccc(CCn2c(S)nc3ccccc3c2=O)cc1`, with -22.5%; and `O=C(c1cccs1)N1CCN(C23CC4CC(CC(C4)C2)C3)CC1`, with -34.9%. For `Cc1ccc(O)c(Sc2cc(C)ccc2O)c1` the value was -41.7%.

As for `O=C(COc1cccc(-n2cnnn2)c1)Nc1ccc([N+](=O)[O-])cc1`, the signal change vs control minus 3*SD hit threshold (margin above threshold, higher = more increase) was -25.2%.

On to `CCc1ccc2[nH]c(O)c(N=Nc3nc(-c4ccccc4)cs3)c2c1`, for which the signal change vs control minus 3*SD hit threshold (margin above threshold, higher = more increase) was -38.8%. In the case of `CCN(CCCn1c(=S)[nH]c2ncccc2c1=O)c1ccccc1`, the signal change vs control minus 3*SD hit threshold (margin above threshold, higher = more increase) is -29.7%.

Turning to `COc1ccc(C(=O)NNC(=O)C(=O)Nc2ccc(C)cc2)cc1`, the signal change vs control minus 3*SD hit threshold (margin above threshold, higher = more increase) was -5.7%. For `N#Cc1cccc(N=c2ssnc2Cl)c1` the value was -30.2%. For `S=c1[nH]c2cc(-c3ccccc3)ccc2o1` the value was 38.6% (active); for `Cc1ccc(NC(=S)N2CCN(c3ccccc3F)CC2)c(C)c1`, -24.2%. Then `NC(=O)CSc1nc2ccccc2c(=O)n1CCc1ccccc1`, with -28.3%.

With `O=c1c2cc(Br)ccc2nc(-c2ccc(Cl)cc2)n1O`, the signal change vs control minus 3*SD hit threshold (margin above threshold, higher = more increase) is 48.2% (active).

`CCCOc1ccc(CN(CCC#N)C(=S)NC(=O)c2ccccc2)cc1`: the signal change vs control minus 3*SD hit threshold (margin above threshold, higher = more increase) was -20.4%.

With `Cc1ccc(Cn2nnc3c(=O)n(CC(=O)N4CCCc5ccccc54)cnc32)cc1`, the signal change vs control minus 3*SD hit threshold (margin above threshold, higher = more increase) is -24.6%. Then `Cc1ccc(-n2c(=S)[nH]c3sc4c(c3c2=O)CCC4)cc1`, with -20.7%.

With `CC(/C=C1\SC(=S)N(NS(=O)(=O)c2ccccc2)C1=O)=C\c1ccccc1`, the signal change vs control minus 3*SD hit threshold (margin above threshold, higher = more increase) is -11.8%. For `COc1ccc(NC(=O)C(=O)NNC(=O)C(C)Oc2ccc(Cl)cc2Cl)cc1` (stereo not drawn) the value was -10.9%; for `Cc1cc(C)c(NC(=O)C2CC3CCC2C3)c(C)c1` (stereo not drawn), -16.2%.

With `O=C(NC(=S)Nc1nc(-c2ccc([N+](=O)[O-])cc2)cs1)c1ccco1`, the signal change vs control minus 3*SD hit threshold (margin above threshold, higher = more increase) was 1% (active). For `O=C(NNC(=S)NC(=O)c1sc2ccccc2c1Cl)c1ccc(Cl)cc1`, the signal change vs control minus 3*SD hit threshold (margin above threshold, higher = more increase) is -22.6%. For `O=C1NC(=S)/C(=C\c2ccc(-c3ccccc3Cl)o2)S1` the value was -34.6%; for `CCCOc1ccc(-c2c(=O)n(O)c3ccccc3[n+]2[O-])cc1`, 29.7% (active); for `Cc1ccc(NC(=O)c2ccc3c(c2)OCO3)cc1Cl`, -25.4%. For the compound `N#Cc1cccc(NC(=O)c2nc(-c3ccccc3)n(-c3ccccc3)n2)c1`, the signal change vs control minus 3*SD hit threshold (margin above threshold, higher = more increase) is -41.8%. For `O=C(NC(=S)N1CCN(C/C=C/c2ccccc2)CC1)c1ccc(Cl)nc1` the value was -22.6%.

Turning to `O=C(N/N=C1/C(=O)c2cccc3cccc1c23)c1ccc(Cl)cc1`, the signal change vs control minus 3*SD hit threshold (margin above threshold, higher = more increase) is 41.5% (active). Consider `CC(C)OC(=O)c1c(NS(=O)(=O)c2ccccc2)sc2c1CCCC2`, for which the signal change vs control minus 3*SD hit threshold (margin above threshold, higher = more increase) is -18.4%. As for `O=S(=O)(NC(=S)NC1CCCCC1)c1ccc(Br)cc1`, the signal change vs control minus 3*SD hit threshold (margin above threshold, higher = more increase) was -9.7%. For `Cc1cc(=O)oc2cc(OC(C(=O)O)c3ccccc3)ccc12` (stereo not drawn) the value was -33.7%; for `CC(=O)OCC1O[C@@H](O[C@@H]2C[C@H]3C(C)(C)[C@H](OC(C)=O)CC[C@]3(C)[C@H]3CC[C@]45C[C@]4(CC[C@H]5[C@@H](C)C[C@@H](O)[C@H](O)C(C)(C)O)[C@@]32C)[C@H](O)[C@@H](O)[C@@H]1O` (stereo partly drawn), -4.8%. For `S=c1nc[nH]c2c1sc1nc(N3CCOCC3)c3c(c12)CCCC3` the value was 1.1% (active); for `COc1cccc(C(=O)NNC(=O)C(=O)Nc2cccc3ccccc23)c1`, 11.1% (active); for `O=C(NC(=S)Nc1ccccc1Cl)c1csnn1`, 39.6% (active). Then `Cn1c(=O)c(-c2cc(=O)[nH][nH]2)c(O)c2ccccc21`, with -23.6%; and `CC(=O)Nc1ccc(S(=O)(=O)NC2(C(F)(F)F)C(=O)Nc3c2c(=O)[nH]c(=O)n3C)cc1` (stereo not drawn), with -24.3%; and `O=C1OC(/C=C/c2ccc(Cl)cc2Cl)=NC/1=C\c1cccs1`, with -32.3%.

Turning to `C=CCn1c(O)c(N=NC(=S)Nc2ccc(OC)cc2)c2ccccc21`, the signal change vs control minus 3*SD hit threshold (margin above threshold, higher = more increase) was -17.1%. For `CCC(C)(C)NC(=O)c1ccc(Sc2nncn2C)c([N+](=O)[O-])c1` the value was -27.2%. Then `S=C(Nc1ccccc1)Nc1nc2ccccc2n1CCOc1ccccc1`, with -30.2%; and `CSc1cccc(NC(=O)CN2C(=O)c3ccccc3S2(=O)=O)c1`, with -50.6%; and `Cc1cc(C(=O)NNC2CC(=O)N(c3ccc4ccccc4c3)C2=O)c(C)o1` (stereo not drawn), with -24.7%. For `Cc1ccc(C)n1-n1c(C)nc2scc(-c3ccccc3)c2c1=O` the value was -33.2%; for `Cc1c(N2C(=O)/C(=C\c3ccccc3O)SC2=S)c(=O)n(-c2ccccc2)n1C`, 7.5% (active).

Consider `COc1ccc(N2CCN(C(=S)Nc3cccc(OC)c3)CC2)cc1`, for which the signal change vs control minus 3*SD hit threshold (margin above threshold, higher = more increase) is -27%.

The record behind these values is PubChem BioAssay AID1839 (Johns Hopkins Ion Channel Center, 2009).
